This is part of a sample that, as a whole, favours compounds with a hit. Of some 83,000 tested, about 20% had one in any assay.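 Growth was measured after 48 h exposure to one concentration of compound in 96-well plates. Values under 10 count as active.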 Unmarked numbers belong to inactive results. Activity calls are given as the source filed them.
Columns and labels:
Assay in all cases: NCI-60 one-dose screen, 48 h (100 = growth as untreated, 0 = no growth, -100 = all killed)
Settings in all cases: 10 µM unless noted
[1] = test system: BT-549 breast
[2] = test system: MDA-MB-435 melanoma
[3] = test system: SW-620 colon
[4] = test system: HCT-116 colon
[5] = test system: HCC-2998 colon
[6] = test system: KM12 colon
[7] = test system: MCF7 breast

Structure (SMILES)	growth [1]	growth [2]	growth [3]	growth [4]	growth [5]	growth [6]	growth [7]
CCC[C@H](N[C@@H](C)C(=O)N1[C@H](C(=O)O)C[C@@H]2CCCC[C@@H]21)C(=O)OCC	113%	112%	114%	106%	103%	104%	
CN(CCOc1ccc(CC2SC(=O)NC2=O)cc1)c1ccccn1 (stereo not drawn)	104%	98.3%	102%	103%	112%	96.3%	
CCCc1nn(C)c2c(=O)[nH]c(-c3cc(S(=O)(=O)N4CCN(C)CC4)ccc3OCC)nc12	94.5%	100%	115%	98.8%	108%	103%	
NC(N)=NN=c1c(=O)c2ccccc2c1=O	92.3%	12.7%	-67% (active)	-37.8% (active)	112%	73.8%	
Fc1ccc([C@@H]2CCNC[C@H]2COc2ccc3c(c2)OCO3)cc1	84.2%	46.5%	98.4%	49.8%	-66.8% (active)	76.4%	
COc1ccc(/C(=C2\O[C@@H]([C@H](O)CO)[C@H]3OC(C)(C)O[C@@H]23)c2cc(OC)c(OC)c(OC)c2)cc1O	82%	-23.9% (active)		89.3%			95.7%
COc1ccc(-c2c(N)noc2-c2cc(OC)c3c(c2)OCCO3)cc1	20.4%	-7.52% (active)	27%	0.565% (active)	18.9%	0.643% (active)	
Cc1c(N(C)CS(=O)(=O)O)c(=O)n(-c2ccccc2)n1C	96.5%	103%	108%	105%	121%	109%	
N=c1ccn2c(n1)O[C@@H]1[C@@H](O)[C@H](CO)O[C@@H]12	83.5%	57.1%	66.5%	37.4%	50.2%	77.4%	
NCCCc1nnc(CCC(=O)c2nc3ccccc3[nH]2)o1	103%	105%		100%	98.1%	115%	91.4%
COc1cc2cn3c4ccc(O)cc4nc(N)c3c2cc1OC	20.6%	12.4%		-50.7% (active)	27.2%	37.9%	6.3% (active)
CCCCN(CCCC)CCCOC(=O)c1ccc(N)cc1	82.4%	-3.25% (active)	74.6%	58.4%	87.6%	103%	
COc1ccc2nccc(/C=C/c3ccnc4ccc(OC)cc34)c2c1	189%	111%		102%	96.5%	99.5%	88.1%
Cc1cc(=O)n2n1-c1ccc(Cl)cc1NC(=O)C2	104%	88.2%		107%	110%	114%	94.1%
CCCCCCCCCCCCCCCCCc1nccn1CCO	70%	95%	61.3%		55.4%	85.6%	
CCOC(=O)/C=C(/C)Sc1cc(O)c2ccccc2c1O	-37.1% (active)	-82.2% (active)		122%	17.3%	3.07% (active)	-75.9% (active)
COC1CC2CCC(C)C(O)(O2)C(=O)C(=O)N2CCCCC2C(=O)OC(C(C)CC2CCC(O)C(OC)C2)CC(=O)C(C)C=C(C)C(O)C(OC)C(=O)C(C)CC(C)/C=C/C=C/C=C1C (stereo not drawn)	32.5%	43.6%	64.5%	49.5%	50.4%	69.8%	
CO[C@H]1CC(O[C@@H]2/C(C)=C/C[C@@H]3C[C@@H](C[C@]4(CC[C@H](C)[C@@H](C5CCCCC5)O4)O3)OC(=O)[C@@H]3C=C(C)/C(=N/O)[C@H]4OC/C(=C\C=C\[C@@H]2C)[C@]43O)O[C@@H](C)C1O (stereo partly drawn)	-88.3% (active)	-86.1% (active)	-73.2% (active)	-95.6% (active)	-78.1% (active)	-88.8% (active)	

Structure (SMILES)	growth [1]	growth [2]	growth [3]	growth [4]	growth [5]	growth [6]	growth [7]
CC(C)[C@H]1CC[C@H]2[C@@H](CC[C@H]3[C@](C)(CN)CCC[C@]23C)C1	99.4%	1.77% (active)		5.32% (active)	29.3%	36.7%	-55.8% (active)
Cn1c(N)c(N=O)c(=O)[nH]c1=O	93.5%	108%		104%	118%	99%	106%
Oc1ccccc1/C=N\Nc1ccccc1	65.1%		34.5%	68.6%	79.6%	19.8%	61.1%
COc1ccc2c(c1)C(=O)c1c-2c(OCCCN(C)C)nc2cc(Br)ccc12	89.7%		35.7%	56.8%	69.6%	69.7%	18.5%
O=C(Nc1ccc(Cl)cc1Cl)Nc1ccc(-c2cccnc2)cc1N1CCC(CO)CC1	66.6%	21.4%		18.1%	35.2%	25.3%	20%
Cn1cnc([N+](=O)[O-])c1S(=O)(=O)Oc1ccc(Cl)cc1	103%	78.8%		-32.1% (active)	83.1%	84.9%	63.7%
CCN(CC)CCNc1ccc(Cl)cc1Cl	106%	111%		96.8%	97.4%	110%	107%
CCC(C)CC(C)C(=O)c1c(O)ccn(OC)c1=O (stereo not drawn)	78.1%		61.8%	47.6%	95.7%		74.3%
CN1C(=O)/C(=C/c2nc(-c3cccc(F)c3)n3ccccc23)c2ccccc21	90.9%		84.6%	44.5%	99.4%		44.3%
O=C(OC[C@H]1O[C@H](OC(=O)c2cc(O)c(O)c(OC(=O)c3cc(O)c(O)c(O)c3)c2)[C@H](OC(=O)c2cc(O)c(O)c(OC(=O)c3cc(O)c(O)c(O)c3)c2)[C@@H](OC(=O)c2cc(O)c(O)c(OC(=O)c3cc(O)c(O)c(O)c3)c2)[C@@H]1OC(=O)c1cc(O)c(O)c(OC(=O)c2cc(O)c(O)c(O)c2)c1)c1cc(O)c(O)c(OC(=O)c2cc(O)c(O)c(O)c2)c1	47.4%	8.23% (active)		11.5%	1.77% (active)	21.8%	
CN1CCN(Cc2ccc(NC(=O)c3[nH]ncc3Nc3ccnc4ccnn34)cc2)CC1	74.1%	56.1%		33.7%	68.7%	32.7%	35.9%
O=C(Nc1cccc(C(F)(F)F)c1)Nc1ccc(OCc2nnc(-c3ccc(Cl)cc3)o2)c(F)c1	104%	83.2%		37.1%	72.1%	49.7%	53.6%
Nc1nonc1-c1nc2ccccc2n1CC(=O)Nc1ccc2c(c1)COC2=O	81.3%		59.1%	74.1%	92.3%	64.4%	73.8%
COC(=O)[C@]1(CCSC)N[C@H](c2cn(-c3ccccc3)nc2C)[C@@H]2C(=O)N(c3ccc(C)cc3)C(=O)[C@@H]21	82.8%		106%	92.5%	96.4%	104%	102%
COc1cc2c(C#N)n3c(c2cc1OC)C(=O)C(c1ccccc1)Oc1ccccc1-3 (stereo not drawn)	-7.13% (active)	55.5%		27.9%		23.4%	93.9%
ClC1=C(Cl)C(=C2C(Cl)=C(Cl)C(Cl)=C2Cl)C(Cl)=C1Cl	107%		102%	101%	109%	104%	90.3%
S=c1[nH]nc2sc3ccccc3n12	116%		105%	102%	109%	115%	98.4%

Reference: PubChem BioAssay (NCI)
